The source of these data is PubChem BioAssay (EPA / NIEHS).

Inconclusive results are not listed. The source made the active and inactive calls. How the source made its calls: active means hit-call score of the fitted dose curve at least 0.9, where 1 is the maximum; inconclusive means response in the unintended direction; inactive means score below 0.9.

This test can be described thus: ATG_GAL4_TRANS: Attagene TRANS-FACTORIAL HepG2 Assay for GAL4 (Internal Marker) (AID 2282976). Conditions: HepG2 Attagene TRANS GAL4 internal marker reporter. The method, then:
ATG_TRANS is a cell-based, multiplexed-readout assay that uses HepG2, a human liver cell line, with measurements taken at 24 hours after chemical dosing in a 24-well plate.ATG_GAL4_TRANS is one of 30 assay component(s) measured or calculated from the ATG_TRANS assay. It is designed to make measurements of mRNA induction, a form of inducible reporter, as detected with fluorescence intensity signals by Reverse transcription polymerase chain reaction (RT-PCR) and Capillary electrophoresis technology.Data from the assay component ATG_GAL4_TRANS was analyzed into 1 assay endpoint. This assay endpoint, ATG_GAL4_TRANS, was analyzed in the positive analysis fitting direction relative to DMSO as the negative control and baseline of activity. Using a type of inducible reporter, measures of mRNA for gain-of-signal activity can be used to understand the background control at the transcription factor-level as they relate to the gene . Furthermore, this assay endpoint can be referred to as a secondary readout, because this assay has produced multiple assay endpoints where this one serves a background control function. To generalize the intended target to other relatable targets, this assay endpoint is annotated to the background measurement intended target family, where the subfamily is baseline control.
Human liver HepG2 cells are transiently transfected with multiple reporter transcription units (MRTUs) in 6-well plates using FuGene 6 reagent (Roche; 3 ml FuGene/1 mg DNA). The MRTU constructs are regulated by a cis-regulating element (promoter). […] A major difference between the CIS and TRANS system is that in CIS activities of endogenous TFs are measured, whereas the TRANS assay evaluates changes in activities of exogenous, chimeric NR-Gal4 proteins. […] At the end of 24 hour incubation, total RNA was isolated using TriZol reagent (Invitrogen). The isolated RNA is then reverse-transcribed using oligo(dT) primer and Mo-MLV reverse transcriptase (Invitrogen) with DNAse I (Ambion) treatment for 30 min. The one-tenth of the produced cDNA was amplified by PCR using Taq DNA polymerase (Invitrogen) and two reporter sequence-specific primers. The PCR products were fluorescently labeled by primer extension with 6-arboxyfluorescein (6-FAM) 5'-labeled reporter sequence-specific primer (2 min at 95 C, 20 s at 68 C and 10 min at 72 C) and these products were digested with 5U of HpaI (New England Biolabs) for 2h at 37 C. The fragments were purified using Qiaquick PCR columns (Qiagen), analyzed on an ABI 3130xL genetic analyzer (Applied Biosystems) with peak positions identified by using a set of X-rhodamine (ROX)-labeled MapMarker1000 molecular weight standards (BioVentures). The raw capillary electrophoresis data was processed using Attagraph software (Attagene).
In the case of `CC(=O)C=O`, the outcome was inactive.

Regarding `C#CC(O)CCC` (stereo not given), the call was inactive.

`CCCCCCCCn1sc(Cl)c(Cl)c1=O`: the compound was called inactive.

`CCOC(OCC)OCC`: the compound was called inactive.

Regarding `CN(C)C(C)(C)CO`, the call was inactive.

`C[Si](C)O[Si](C)C`: the call was inactive.

Turning to `OCCCCl`, the compound was classed as inactive.

As to `O=S(=O)(OCC(F)(F)F)C(F)(F)C(F)(F)C(F)(F)C(F)(F)F`, the compound was classed as inactive.

Regarding `CC(C)OC=O`, the compound was classed as inactive.

For the compound `O=C(c1ccccc1)c1ccc(O)cc1O`, the compound was classed as inactive.

Take `CCCCCCCCCCCCCC[P+](CCCC)(CCCC)CCCC`: the outcome was inactive.

For `O=C(Cl)C(F)(F)C(F)(F)C(F)(F)C(F)(F)C(F)(F)C(F)(F)F`, the compound was called inactive.

As for `OCC(F)(F)C(F)(F)C(F)(F)CO`, the compound was classed as inactive.

Turning to `COc1ccccc1C=O`, the result was inactive.

Regarding `COC(=O)c1ccc(C=O)cc1`, the compound was classed as inactive.

Take `O=C(O)CCC(F)(F)C(F)(F)C(F)(F)F`: the compound was classed as inactive.

`CCc1ccc(C)nc1`: the compound was called inactive.

As for `CCC/C=C/CO`, the result was inactive.

With `CC(C)C(=O)OCc1ccccc1`, the outcome was inactive.

As to `NCC(F)(F)C(F)(F)C(F)(F)C(F)(F)C(F)(F)C(F)(F)C(F)(F)C(F)(F)F`, the compound was called inactive.

Consider `Nc1cccnc1N`, for which the outcome was inactive.

Consider `Cc1cc(=O)[nH]c(C(C)C)n1`, for which the outcome was inactive.

For the compound `CC(C)OC(=O)COc1ccc(Cl)cc1Cl`, the outcome was inactive.

Take `NC(=O)C(F)(F)C(F)(F)C(F)(F)C(F)F`: the compound was called inactive.

Take `CCC(=O)OC(C)c1ccccc1` (stereo not given): the result was inactive.

Regarding `O=C1C=CC(=O)N1c1ccc(Cc2ccc(N3C(=O)C=CC3=O)cc2)cc1`, the compound was called inactive.

With `N#CCCOCCC#N`, the call was inactive.

Consider `CCCCOC(=O)C(C)O` (stereo not given), for which the compound was called inactive.

In the case of `CCc1cccc(C)c1N(C(=O)C(=O)O)C(C)COC` (stereo not given), the compound was classed as inactive.

For the compound `OC(O)C(F)(F)C(F)(F)F`, the call was inactive.

Consider `CCCC(=O)OCC(COC(=O)CCC)OC(=O)CCC`, for which the compound was classed as inactive.

In the case of `COCCC(=O)OC`, the compound was classed as inactive.

`O=C=NCc1cccc(CN=C=O)c1`: the call was inactive.

For the compound `CC(C)(C)c1cc(CCC(=O)NCCCCCCNC(=O)CCc2cc(C(C)(C)C)c(O)c(C(C)(C)C)c2)cc(C(C)(C)C)c1O`, the result was inactive.

Turning to `C=C(C)C(=O)OCC(F)(F)C(F)(F)C(F)(F)C(F)F`, the outcome was inactive.

`Brc1ccccn1`: the result was inactive.

`NCC(F)(F)C(F)(F)C(F)(F)C(F)(F)C(F)(F)C(F)(F)F`: the compound was called inactive.

With `O=c1[nH]cccc1O`, the compound was called inactive.

For `Nc1c(Br)cc([N+](=O)[O-])cc1Br`, the compound was classed as inactive.

Consider `O=C(O)C(F)(F)C(F)(F)C(F)(F)C(F)(F)C(F)(F)C(F)(F)C(F)F`, for which the result was inactive.
